Inhibition data for 40 compounds are collected here from ChEMBL document CHEMBL1157539, “Thousands of chemical starting points for antimalarial lead identification” (Nature, 2010).

In the first experiment the test system is Plasmodium falciparum. Kind of experiment: GSK_TCMDC: Inhibition of Plasmodium falciparum 3D7 in whole red blood cells, using parasite LDH activity as an index of growth. Test compounds present at 2uM. In kind it is functional.
Broadly, the Inhibition is the share of the control response that was lost under treatment. Read a low Inhibition as a weak effect. `CCOC(=O)c1c(NC(=O)c2ccccc2)sc2c(O)c(CN(CC)CC)ccc12.Cl` returned an Inhibition of 100%.

As to `Cc1ccc2c(NC(=O)Nc3ccc(N(C)C)cc3)cc(C)nc2c1`, the Inhibition is on record as 98%.

Compound `COc1ccc(NC(=O)N2CCCN(CCCCCNC(=O)/C=C/c3ccc(Cl)cc3)CC2)cc1Cl` came in with an Inhibition of 97%.

For the compound `CC(C)Cc1cnc2nc(N)nc(N)c2c1.Cl`, the Inhibition was determined as 98%.

Compound `CC(Cc1ccc(CNC(=O)NCc2ccc(CC(C)NCCc3cccc(Cl)c3)cc2)cc1)NCCc1cccc(Cl)c1` (stereo not given) had an Inhibition of 100%.

With `CCOc1cc(CC)ccc1C1CCN(CCN2CCC(NC(=O)c3ccc(-c4ccc(C#N)cc4)cc3)CC2)CC1`, the Inhibition is recorded as 100%.

The compound `NC(=O)C1CCN(Cc2cccc(-c3cccc(-c4nc5cc(C(F)(F)F)ccc5[nH]4)c3)c2)CC1.O=C(O)C(F)(F)F` gave an Inhibition of 100%.

`CCCN(CC1CC1)c1ncc(-c2cccc(CNCc3ccccc3O)c2)cn1` showed an Inhibition of 97%.

Compound `O=C(NCC1CC1)C1CCN(C(c2ccc(Cl)cc2)c2ccc(Cl)cc2)CC1` yielded an Inhibition of 99%.

On to `CCOc1cccc(C(=O)Nc2cccc(CN3CCCN(Cc4ccc(O)cc4)CC3)c2)c1.O=C(O)C(F)(F)F`, for which the Inhibition is given as 91%.

On to `COCCn1c(Sc2ncnc3sccc23)nc2ccccc21`, for which the Inhibition worked out at 95%.

The compound `CC(C)CSc1cc(C(=O)Nc2cc(Cl)ccc2O)ccn1` displayed an Inhibition of 100%.

The compound `O=C(c1cncc(-c2ccccc2)c1)N(Cc1cncn1Cc1ccccc1F)CC1CC1` gave an Inhibition of 100%.

Compound `Cc1noc(C)c1-c1ccc2c(Nc3ccccc3C(C)(C)C)c(C(=O)NCc3ccc(OC(C)C)cc3)cnc2c1.Cl` registered an Inhibition of 100%.

Consider `CS(=O)(=O)NCCCNCc1cccc(-c2cccc(-c3nc4cc(C(F)(F)F)ccc4[nH]3)c2)c1.O=C(O)C(F)(F)F`, for which the Inhibition was determined as 99%.

As for `CCc1cn(C)c2c(N3CCCC3=O)cc(C(=O)N[C@@H](Cc3ccccc3)[C@H](O)CNC3CCCCC3)cc12`, the Inhibition is 97%.

Turning to `CCc1cn2c3c(cc(C(=O)N[C@@H](Cc4ccccc4)[C@H](O)CNC4CCOCC4)cc13)N(CC(F)(F)F)S(=O)(=O)CC2.O=CO`, the Inhibition was 98%.

Consider `COc1ccccc1CCNC(=O)c1cc(Br)cc(N2CCN(c3ccncc3)CC2)c1.O=C(O)C(F)(F)F`, for which the Inhibition is 84%.

`COc1cc(NCC2(CNCc3cn(Cc4ccccc4)c4ccccc34)CCCCC2)nc2ccccc12.Cl` gave an Inhibition of 95%.

Turning to `Br.CC1(C)NC(N)=NC(=N)N1OCCCOc1cccc2ccccc12`, the Inhibition is on record as 95%.

With `CN(CCN(C)CC(O)c1ccc(Cl)c(Cl)c1)CC(O)c1ccc(Cl)c(Cl)c1.Cl` (stereo not given), the Inhibition was found to be 91%.

`c1ccc(CN2CCC(Nc3ccc(-c4c[nH]nc4-c4ccccn4)nc3)CC2)cc1` gave an Inhibition of 97%.

Compound `CCCCCCCc1ccc(-c2c(C)[nH]c(C)c(Cl)c2=O)cn1` yielded an Inhibition of 99%.

Regarding `Cc1cc2nc(-c3ccc(C(=O)NCCCc4ccccc4)cc3)[nH]c2cc1C`, the Inhibition stood at 91%.

Compound `COc1ccc(Nc2nc(NCc3cccnc3)cc(-c3ccc(OC)cc3)n2)cc1` returned an Inhibition of 89%.

Take `COc1ccc(NC(=O)/C=C/c2ccccc2Cl)cc1OCCN1CCN(c2ccncc2)CC1`: the Inhibition was found to be 100%.

Compound `O=C(O)c1cc(OCC(O)COc2ccc(O)c(C(=O)O)c2)ccc1O` displayed an Inhibition of 99%.

Compound `CCCCCCc1cnc2nc(N)nc(N)c2c1C` came in with an Inhibition of 93%.

The compound `NC1CCCN(Cc2cccc(-c3ccc(-c4nc5ccccc5[nH]4)s3)c2)C1.O=C(O)C(F)(F)F` (stereo not given) displayed an Inhibition of 98%.

The compound `O=C(Nc1cccc(-c2csc(-c3nc4ccccc4[nH]3)c2)c1)c1cccnc1` returned an Inhibition of 98%.

For `CCCc1cc(Cc2cnc(N)nc2N)cc(CC)c1OC.Cl`, the Inhibition is recorded as 97%.

In turn, `Clc1ccc(-c2cnc3ccc(NCc4ccncc4)nn23)cc1` returned an Inhibition of 98%.

In the case of `O=C(/C=C/c1ccc(Cl)c(Cl)c1)NC1CCC(CN2CCC(c3coc4ccccc34)CC2)CC1` (stereo not given), the Inhibition was determined as 100%.

`N=C(Nc1nc(-c2ccccn2)cc2ccccc12)c1cccc(Cl)c1`: the Inhibition amounted to 100%.

With `O=C(Nc1ccc(Cl)cc1)Nc1ccc(-c2ccc(-c3nc4ccccc4[nH]3)cc2)cc1`, the Inhibition was 100%.

Regarding `CCN1CCC(N(Cc2ccc(-c3ccc(C(F)(F)F)cc3)cc2)C(=O)Cn2c(CCc3cccc(F)c3F)cc(=O)c3ccc(OCc4ccccc4)cc32)CC1.O=C(O)C(O)C(O)C(=O)O`, the Inhibition is given as 100%.

In the case of `O=C(NCc1ccc(F)cc1)Nc1ccc(-c2cccc(-c3nc4cc(F)ccc4[nH]3)c2)cc1`, the Inhibition is recorded as 100%.

For `Cc1ccc(Cc2c[nH]c(NCCSCc3ccc(CN4CCOCC4)o3)nc2=O)cn1`, the Inhibition worked out at 95%.

Compound `COc1ccc(-n2cc(CNCCCn3ccnc3)c(-c3cccc(F)c3)n2)cc1` had an Inhibition of 98%.

On to `CC1CCC2(CC1)N=C(N)N=C(N)N2OCc1cc2ccccc2c2ccccc12` (stereo not given), for which the Inhibition came to 97%.

For another experiment, the system named is Plasmodium falciparum. Kind of experiment: GSK_TCMDC: Inhibition of Plasmodium falciparum Dd2 in whole red blood cells, using parasite LDH activity as an index of growth. Test compounds present at 2uM. In kind it is functional.
Consider `CCOC(=O)c1c(NC(=O)c2ccccc2)sc2c(O)c(CN(CC)CC)ccc12.Cl`, for which the Inhibition is given as 100%.

The compound `Cc1ccc2c(NC(=O)Nc3ccc(N(C)C)cc3)cc(C)nc2c1` returned an Inhibition of 20%.

In turn, `COc1ccc(NC(=O)N2CCCN(CCCCCNC(=O)/C=C/c3ccc(Cl)cc3)CC2)cc1Cl` showed an Inhibition of 1%.

The compound `CC(C)Cc1cnc2nc(N)nc(N)c2c1.Cl` returned an Inhibition of 0%.

Consider `CC(Cc1ccc(CNC(=O)NCc2ccc(CC(C)NCCc3cccc(Cl)c3)cc2)cc1)NCCc1cccc(Cl)c1` (stereo not given), for which the Inhibition was 44%.

Compound `CCOc1cc(CC)ccc1C1CCN(CCN2CCC(NC(=O)c3ccc(-c4ccc(C#N)cc4)cc3)CC2)CC1` gave an Inhibition of 71%.

`NC(=O)C1CCN(Cc2cccc(-c3cccc(-c4nc5cc(C(F)(F)F)ccc5[nH]4)c3)c2)CC1.O=C(O)C(F)(F)F` showed an Inhibition of 100%.

For `CCCN(CC1CC1)c1ncc(-c2cccc(CNCc3ccccc3O)c2)cn1`, the Inhibition stood at 98%.

Compound `O=C(NCC1CC1)C1CCN(C(c2ccc(Cl)cc2)c2ccc(Cl)cc2)CC1` showed an Inhibition of 95%.

As to `CCOc1cccc(C(=O)Nc2cccc(CN3CCCN(Cc4ccc(O)cc4)CC3)c2)c1.O=C(O)C(F)(F)F`, the Inhibition amounted to 31%.

`COCCn1c(Sc2ncnc3sccc23)nc2ccccc21` came in with an Inhibition of 72%.

Turning to `CC(C)CSc1cc(C(=O)Nc2cc(Cl)ccc2O)ccn1`, the Inhibition is given as 34%.

In turn, `O=C(c1cncc(-c2ccccc2)c1)N(Cc1cncn1Cc1ccccc1F)CC1CC1` gave an Inhibition of 0%.

`Cc1noc(C)c1-c1ccc2c(Nc3ccccc3C(C)(C)C)c(C(=O)NCc3ccc(OC(C)C)cc3)cnc2c1.Cl` displayed an Inhibition of 98%.

Regarding `CS(=O)(=O)NCCCNCc1cccc(-c2cccc(-c3nc4cc(C(F)(F)F)ccc4[nH]3)c2)c1.O=C(O)C(F)(F)F`, the Inhibition was 100%.

As for `CCc1cn(C)c2c(N3CCCC3=O)cc(C(=O)N[C@@H](Cc3ccccc3)[C@H](O)CNC3CCCCC3)cc12`, the Inhibition is reported as 98%.

The compound `CCc1cn2c3c(cc(C(=O)N[C@@H](Cc4ccccc4)[C@H](O)CNC4CCOCC4)cc13)N(CC(F)(F)F)S(=O)(=O)CC2.O=CO` gave an Inhibition of 98%.

Take `COc1ccccc1CCNC(=O)c1cc(Br)cc(N2CCN(c3ccncc3)CC2)c1.O=C(O)C(F)(F)F`: the Inhibition is 32%.

The compound `COc1cc(NCC2(CNCc3cn(Cc4ccccc4)c4ccccc34)CCCCC2)nc2ccccc12.Cl` had an Inhibition of 12%.

Consider `Br.CC1(C)NC(N)=NC(=N)N1OCCCOc1cccc2ccccc12`, for which the Inhibition was 86%.

On to `CN(CCN(C)CC(O)c1ccc(Cl)c(Cl)c1)CC(O)c1ccc(Cl)c(Cl)c1.Cl` (stereo not given), for which the Inhibition came to 73%.

Compound `c1ccc(CN2CCC(Nc3ccc(-c4c[nH]nc4-c4ccccn4)nc3)CC2)cc1` returned an Inhibition of 23%.

`CCCCCCCc1ccc(-c2c(C)[nH]c(C)c(Cl)c2=O)cn1` registered an Inhibition of 96%.

In turn, `Cc1cc2nc(-c3ccc(C(=O)NCCCc4ccccc4)cc3)[nH]c2cc1C` yielded an Inhibition of 5%.

Compound `COc1ccc(Nc2nc(NCc3cccnc3)cc(-c3ccc(OC)cc3)n2)cc1` gave an Inhibition of 16%.

Consider `COc1ccc(NC(=O)/C=C/c2ccccc2Cl)cc1OCCN1CCN(c2ccncc2)CC1`, for which the Inhibition was found to be 52%.

As for `O=C(O)c1cc(OCC(O)COc2ccc(O)c(C(=O)O)c2)ccc1O`, the Inhibition is recorded as 6%.

Regarding `CCCCCCc1cnc2nc(N)nc(N)c2c1C`, the Inhibition came to 20%.

Regarding `NC1CCCN(Cc2cccc(-c3ccc(-c4nc5ccccc5[nH]4)s3)c2)C1.O=C(O)C(F)(F)F` (stereo not given), the Inhibition is 88%.

As to `O=C(Nc1cccc(-c2csc(-c3nc4ccccc4[nH]3)c2)c1)c1cccnc1`, the Inhibition is reported as 45%.

On to `CCCc1cc(Cc2cnc(N)nc2N)cc(CC)c1OC.Cl`, for which the Inhibition is listed as 1%.

`Clc1ccc(-c2cnc3ccc(NCc4ccncc4)nn23)cc1`: the Inhibition is reported as 98%.

Consider `O=C(/C=C/c1ccc(Cl)c(Cl)c1)NC1CCC(CN2CCC(c3coc4ccccc34)CC2)CC1` (stereo not given), for which the Inhibition was 41%.

Consider `N=C(Nc1nc(-c2ccccn2)cc2ccccc12)c1cccc(Cl)c1`, for which the Inhibition amounted to 99%.

The compound `O=C(Nc1ccc(Cl)cc1)Nc1ccc(-c2ccc(-c3nc4ccccc4[nH]3)cc2)cc1` showed an Inhibition of 99%.

Compound `CCN1CCC(N(Cc2ccc(-c3ccc(C(F)(F)F)cc3)cc2)C(=O)Cn2c(CCc3cccc(F)c3F)cc(=O)c3ccc(OCc4ccccc4)cc32)CC1.O=C(O)C(O)C(O)C(=O)O` showed an Inhibition of 86%.

`O=C(NCc1ccc(F)cc1)Nc1ccc(-c2cccc(-c3nc4cc(F)ccc4[nH]3)c2)cc1`: the Inhibition came out at 99%.

Consider `Cc1ccc(Cc2c[nH]c(NCCSCc3ccc(CN4CCOCC4)o3)nc2=O)cn1`, for which the Inhibition stood at 0%.

For the compound `COc1ccc(-n2cc(CNCCCn3ccnc3)c(-c3cccc(F)c3)n2)cc1`, the Inhibition turned out to be 17%.

`CC1CCC2(CC1)N=C(N)N=C(N)N2OCc1cc2ccccc2c2ccccc12` (stereo not given) returned an Inhibition of 41%.
